Results on 94 molecules are retold here after PubChem BioAssay (NCATS).

Each structure is given as a SMILES string. Unmarked numbers belong to inactive results. For some assays here: Potency and affinity values are given separately. Activity calls are given as the source filed them. No rule for the calls is given here. Peptide text beside a SMILES is read from it.

For assay [1] the following is noted: Ebola virus entry assay, green fluorescence channel.
The conditions of assay [2]: Ebola virus entry assay, blue channel fluorescence.
For efficacy in this document: 0% is about no effect.

With `c1ccc2sc(SSc3nc4ccccc4s3)nc2c1`, the efficacy in assay [1] is -14.3%. As for `CC(C)(N)Cc1ccccc1Cl`, the efficacy in assay [1] is 18%. The same measure, in the same setting: the value for `CCCC(O)C(CC)CO` (stereo not drawn) was 14.1%; that for `C#C[C@]1(O)CC[C@H]2[C@@H]3CCc4cc(OC5CCCC5)ccc4[C@H]3CC[C@@]21C` was 57.3%.

With `Cc1c(I)c(=O)n(-c2ccccc2)n1C`, the efficacy in assay [1] was -23.5%. `CC(=O)N[C@@H](CC(C)C)C(=O)O`: the efficacy in assay [1] was -14.4%. For the molecule `Clc1cccc(SC2CCNCC2)n1`, in assay [1], the efficacy is -16%. Same read-out and setting: the value for `C[N+](C)(C)CCCCCC[N+](C)(C)C` was -15%. In the case of `N#CSCC(=O)O`, in assay [1], the efficacy is -33.9%. In the case of `NC(=O)n1c(O)c(C(=O)c2cccs2)c2cc(Cl)ccc21`, in assay [1], the efficacy is 15%. As to `C[C@]12CCC(=O)C=C1CC[C@@H]1[C@@H]2[C@@H](O)C[C@@]2(C)[C@H]1CC[C@]2(O)C(=O)COC(=O)CCC(=O)O`, the efficacy in assay [1] is -14%. `CC(=O)OCC(COC(C)=O)OC(C)=O`: the efficacy in assay [1] is 12.7%. Turning to `CC(C(=O)O)c1ccc(C(=O)c2ccccc2)s1` (stereo not drawn), the efficacy in assay [1] is -17.9%.

For the molecule `COc1ccc(C(=O)c2ccccc2O)c(O)c1`, the efficacy in assay [1] is -11.1%. Still for that read-out and setting: the value for `CN1CCN(c2c(F)cc3c(=O)c(C(=O)O)cn4c3c2SCC4)CC1` was -11.6%; that for `CC(C)(Oc1ccc(Cl)cc1)C(=O)O` was -14.9%; that for `NCCS(=O)(=O)O` was 39.2%. In the case of `CC1(C)O[C@@H]2C[C@H]3[C@@H]4C[C@H](F)C5=CC(=O)C=C[C@]5(C)[C@@]4(F)[C@@H](O)C[C@]3(C)[C@]2(C(=O)CO)O1`, the efficacy in assay [1] was 10.5%. As to `CN=C(NC#N)Nc1ccc(C2=NNC(=O)CC2C)cc1` (stereo not drawn), in assay [1], the efficacy was -19.1%. Same read-out and setting: the value for `CC(=O)OC(C)OC(=O)C(C)c1ccc(-c2ccccc2)c(F)c1` (stereo not drawn) was -16.8%. Consider `COC(=O)[C@@H](N)CCCN/C(N)=N/[N+](=O)[O-]`, for which the efficacy in assay [1] is -11.3%. Regarding `CCCCCCCCCCCCCCCC(=O)NCCO`, the efficacy in assay [1] was 20.8%. Same read-out and setting: the result for `CC(C)COC(=O)c1ccc(N)cc1` reads 8.42%. `Cc1ccc(O)c2ncccc12`: the efficacy in assay [1] is 17.9%. In assay [2], the outcome was inactive. As for `CCCCCCNC(=O)n1cc(F)c(=O)[nH]c1=O`, in assay [1], the efficacy is -33.6%. The outcome in assay [2] was inactive. The like results for `CCCCCCCCCCCCCCCC(=O)O` were, in that order, -6.91% and “inactive”.

`Cc1c(C)c2c(c(C)c1O)CCC(C)(COc1ccc(CC3SC(=O)NC3=O)cc1)O2` (stereo not drawn): the efficacy in assay [1] is 35.5%. In addition, the outcome in assay [2] was inactive.

In the case of `CN1CC[C@]23c4c5ccc(O)c4O[C@H]2[C@@H](O)CC[C@H]3[C@H]1C5`, the efficacy in assay [1] was 13.6%. Also, the molecule was classed as inactive in assay [2].

For `O=C(c1ccco1)N1CCNCC1`, the efficacy in assay [1] was 12.6%. For the same molecule, in assay [2], the result was inactive. Turning to `CC(C)(C)NCC(O)COc1cccc2c1C[C@H](O)[C@H](O)C2` (stereo partly drawn), in assay [1], the efficacy is 21.3%. With `CCCCCCCCCCOc1cc2c(=O)c(C(=O)OCC)c[nH]c2cc1OCC`, the efficacy in assay [1] was 11%. Besides, the molecule was called inactive in assay [2]. On the same counts, the results for `CC(=O)Nc1c(I)cc(I)c(C(=O)O)c1I` are -9.82% and “inactive”. Take `Nc1ccc(C(=O)O)cc1`: the efficacy in assay [1] is -10.9%. In the case of `Cc1oc(=O)oc1COC(=O)[C@@H]1N2C(=O)[C@@H](NC(=O)[C@H](N)c3ccccc3)[C@H]2SC1(C)C`, the efficacy in assay [1] was -26.8%. In addition, the outcome in assay [2] was inactive.

For the molecule `COc1ccc2[nH]cc(CCNC(C)=O)c2c1`, in assay [1], the efficacy was -12.3%.

Consider `CC(=O)N[C@@H](CCC(=O)O)C(=O)O`, for which the efficacy in assay [1] is -13.7%. In assay [2], the molecule was classed as inactive. Take `Cc1scc2c1N(C(=O)CN1CCN(C)CC1)c1ccccc1NC2=O`: in assay [1], the efficacy was 20.4%. For `CC(=O)Nc1ccc(OCC(O)CNC(C)C)cc1` (stereo not drawn), in assay [1], the efficacy was -28.6%. The call in assay [2] was inactive. Regarding `OC[C@@H](O)[C@@H](O[C@@H]1O[C@H](CO)[C@H](O)[C@H](O)[C@H]1O)[C@H](O)[C@@H](O)CO`, the efficacy in assay [1] is -17.2%. In addition, in assay [2], the call was inactive. For the molecule `COc1ccc2cccc(CCNC(C)=O)c2c1`, the efficacy in assay [1] is -16.7%. The call in assay [2] was inactive.

Turning to `NCCCNCCSP(=O)(O)O`, the efficacy in assay [1] is 18%. Further, the result in assay [2] was inactive.

As for `COC(=O)c1cccnc1`, the efficacy in assay [1] was 12.2%. In assay [2], the outcome was inactive. The like results for `O=C(O)c1c(O)c(-c2ccccc2)nc2ccccc12` were, in that order, 18% and “inactive”. Take `O=C1CC2(CCCC2)CC(=O)N1`: the efficacy in assay [1] is -26.6%. In assay [2], the call was inactive.

On to `Cc1ncc([N+](=O)[O-])n1CC(O)CCl` (stereo not drawn), for which the efficacy in assay [1] is -16.3%. Consider `COC(=O)N/N=C/c1c[n+]([O-])c2ccccc2[n+]1[O-]`, for which the efficacy in assay [1] was 35%. The call in assay [2] was inactive. The like results for `CC(=O)CC/C=C(\C)CC/C=C(\C)CC/C=C(\C)CCC=C(C)C` were, in that order, -14.5% and “inactive”.

Turning to `CC(=O)Nc1ncc([N+](=O)[O-])s1`, the efficacy in assay [1] was 20.3%. Moreover, the molecule was called inactive in assay [2]. The like results for `Cc1cc(O)c2ccccc2c1O` were, in that order, 13.4% and “inactive”. Turning to `COC(=O)/C=C\C(=O)OC`, in assay [1], the efficacy is 24.5%. Further, in assay [2], the call was inactive. The like results for `Cc1cc(CC(=O)O)c(C)n1-c1ccc(Cl)cc1` were, in that order, 41.9% and “inactive”. On to `CCNC(=O)[C@@H]1CCCN1C(=O)[C@H](CCCN=C(N)N)NC(=O)[C@H](CC(C)C)NC(=O)CNC(=O)[C@H](Cc1ccc(O)cc1)NC(=O)[C@H](CO)NC(=O)[C@H](Cc1c[nH]c2ccccc12)NC(=O)[C@H](Cc1cnc[nH]1)NC(=O)[C@@H]1CCC(=O)N1` (HELM PEPTIDE1{[Glp].H.W.S.Y.G.L.R.P.[CCN[*:1]]}$$$$V2.0), for which the efficacy in assay [1] was 17.9%. In assay [2], the call was inactive.

Regarding `COc1c2occc2cc2ccc(=O)oc12`, the efficacy in assay [1] was -15%. Moreover, the molecule was classed as inactive in assay [2]. The like results for `C[C@@H]1CCC[C@H](C)N1` were, in that order, -7.35% and “inactive”. As to `COC(=O)c1ccc(O)cc1`, the efficacy in assay [1] is 13.3%. For the same molecule, the call in assay [2] was inactive. Take `O=C(N/N=C/c1ccc([N+](=O)[O-])o1)c1ccc(O)cc1`: the efficacy in assay [1] is 14.6%. As for `Cc1cc(O)c2c(O)c3c(O)cccc3cc2c1`, the efficacy in assay [1] is 34.7%. For the same molecule, in assay [2], the molecule was classed as inactive. The like results for `O=C(Nc1ccc(Br)cc1)c1cc(Br)cc(Br)c1O` were, in that order, -20.2% and “inactive”. `CNCCCCOc1ccccc1Cc1ccccc1`: the efficacy in assay [1] was 68.3%. Also, the AC50 (as a rule, the concentration at which the activity in the assay is half-maximal) in assay [2] was 5.62 µM (active).

In the case of `CCN(CC)CCOC(=O)c1ccc(N)cc1`, in assay [1], the efficacy is -27.3%.

Take `CC[C@H](C)[C@H](N)C(=O)O`: in assay [1], the efficacy was -38.6%. The result in assay [2] was inactive. On the same counts, the results for `CC(=O)OCC1=C(C(=O)O)N2C(=O)[C@@H](NC(=O)Cc3cccs3)[C@H]2SC1` are -9.53% and “inactive”.

As for `O=C1[C@@H]2[C@H]3CC[C@H](C3)[C@@H]2C(=O)N1CCCCN1CCN(c2ncccn2)CC1`, in assay [1], the efficacy is -13.3%. The outcome in assay [2] was inactive. On the same counts, the results for `O=C(O)c1cc(=O)c2ccccc2o1` are -28.1% and “inactive”. The like results for `COc1cc(C)nc(-n2nc(C)cc2OC)n1` were, in that order, -14.1% and “inactive”. The like results for `O=C(OOC(=O)c1ccccc1)c1ccccc1` were, in that order, -19.5% and “inactive”.

As for `CN1[C@@H]2CC(OC(=O)[C@H](CO)c3ccccc3)C[C@H]1[C@@H]1O[C@@H]12` (stereo partly drawn), the efficacy in assay [1] is -18.3%. Moreover, in assay [2], the result was inactive. In the case of `CN1Cc2cc(C(=O)N3CCC(C4CCNCC4)CC3)ccc2NC(CC(=O)O)C1=O` (stereo not drawn), the efficacy in assay [1] is 57.9%. For the same molecule, the result in assay [2] was inactive.

Consider `O=C(O)c1ccccc1C(=O)Nc1ccc(S(=O)(=O)Nc2nccs2)cc1`, for which, in assay [1], the efficacy was -12.6%. Also, in assay [2], the result was inactive. On the same counts, the results for `COc1cccc(OC)c1C(=O)N[C@@H]1C(=O)N2[C@@H]1SC(C)(C)[C@@H]2C(=O)O` are 19.6% and “inactive”. The like results for `NNC(=O)c1ccncc1` were, in that order, 13.1% and “inactive”. For `O=C(O)Cn1cnnn1`, in assay [1], the efficacy is 14.2%. For the same molecule, the outcome in assay [2] was inactive. `COc1cc(NS(=O)(=O)c2ccc(N)cc2)nc(C)n1`: the efficacy in assay [1] is -19.1%. The result in assay [2] was inactive.

Take `CCCC(CCC)(C(=O)OCC)C(=O)OCC`: the efficacy in assay [1] is 21%. Further, the outcome in assay [2] was inactive.

On to `Oc1ccc(Cl)c2cccnc12`, for which the efficacy in assay [1] was -23.9%. In addition, the outcome in assay [2] was inactive. As for `Nc1cc(=O)[nH]c(N)n1`, the efficacy in assay [1] is -17.6%. For the same molecule, the result in assay [2] was inactive. With `CCCCCCOc1ccccc1C(N)=O`, the efficacy in assay [1] was -13.5%. For the same molecule, in assay [2], the outcome was inactive.

As for `Cc1cc2nc3c(=O)[nH]c(=O)nc-3n(C[C@H](O)[C@H](O)[C@H](O)CO)c2cc1C`, in assay [1], the efficacy is 67.6%. For the same molecule, the molecule was classed as inactive in assay [2]. Consider `CC(O)C(=O)O` (stereo not drawn), for which, in assay [1], the efficacy was 12.5%. The result in assay [2] was inactive.

As for `COc1ccc(C(=O)NCc2ccc(OCCN(C)C)cc2)cc1OC`, the efficacy in assay [1] is -7.96%. Besides, in assay [2], the molecule was called inactive. On the same counts, the results for `COc1cc(OC)nc(O[C@H](C(=O)O)C(OC)(c2ccccc2)c2ccccc2)n1` are 36.2% and “inactive”. On the same counts, the results for `N[C@@H](COP(=O)(O)O)C(=O)O` are -11.1% and “inactive”. In the case of `CC(=O)OCC[N+](C)(C)C`, the efficacy in assay [1] is -18%. The result in assay [2] was inactive. Consider `CCO/C([O-])=N/c1c[n+](N2CCOCC2)no1`, for which, in assay [1], the efficacy is -25.2%. For the same molecule, the molecule was classed as inactive in assay [2]. On the same counts, the results for `Cc1ccc(S(=O)(=O)NC(=O)NC2CCCCCCC2)cc1` are -10.6% and “inactive”. On the same counts, the results for `NS(=O)(=O)c1cc(C(=O)NN2C[C@H]3[C@H]4CCC(C4)[C@H]3C2)ccc1Cl` are -15.5% and “inactive”. As to `CO[C@@H]1[C@@H](OC(N)=O)[C@@H](O)[C@H](Oc2ccc3c(O)c(NC(=O)c4ccc(O)c(CC=C(C)C)c4)c(=O)oc3c2C)OC1(C)C`, the efficacy in assay [1] was 15.5%. Besides, the call in assay [2] was inactive. As for `O=C(O)/C=C(\CC(=O)O)C(=O)O`, the efficacy in assay [1] was -11%. For the same molecule, the result in assay [2] was inactive. For the molecule `Cc1cc(OI)c(C(C)C)cc1-c1cc(C(C)C)c(OI)cc1C`, the efficacy in assay [1] is 13.6%. The molecule was called inactive in assay [2]. On the same counts, the results for `CC(=O)Oc1cccc(O)c1` are -10.5% and “inactive”.

On to `O=C(O)CN1C(=O)c2cccc3cccc(c23)C1=O`, for which the efficacy in assay [1] was 11.9%. In assay [2], the call was inactive. In the case of `C[N+]1(C)[C@@H]2CC(OC(=O)[C@H](CO)c3ccccc3)C[C@H]1[C@@H]1O[C@@H]12` (stereo partly drawn), in assay [1], the efficacy was 12.9%. For the same molecule, the molecule was called inactive in assay [2]. On the same counts, the results for `CCOC(=O)c1ccc(O)cc1` are -24.8% and “inactive”. The like results for `Cc1cc(NS(=O)(=O)c2ccc(N)cc2)no1` were, in that order, 21.6% and “inactive”.
